Screens from PubChem BioAssay.
An excerpt weighted towards active compounds, which were near 3.5% of everything screened.
GPR151 ag – activators of human GPR151, primary screen, cell-based, PathHunter beta-arrestin, luminescence; PathHunter beta-arrestin GPR151 cells; activation, % at 11.2 µM; 650,000 compounds, 1% hits; AID 1508602, 2020; in the data active = activation above about 4.9%;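 note: 0% = median of compound wells and 100% = cells with positive control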
Target sequence (Q8TDV0 whole entry, looked up): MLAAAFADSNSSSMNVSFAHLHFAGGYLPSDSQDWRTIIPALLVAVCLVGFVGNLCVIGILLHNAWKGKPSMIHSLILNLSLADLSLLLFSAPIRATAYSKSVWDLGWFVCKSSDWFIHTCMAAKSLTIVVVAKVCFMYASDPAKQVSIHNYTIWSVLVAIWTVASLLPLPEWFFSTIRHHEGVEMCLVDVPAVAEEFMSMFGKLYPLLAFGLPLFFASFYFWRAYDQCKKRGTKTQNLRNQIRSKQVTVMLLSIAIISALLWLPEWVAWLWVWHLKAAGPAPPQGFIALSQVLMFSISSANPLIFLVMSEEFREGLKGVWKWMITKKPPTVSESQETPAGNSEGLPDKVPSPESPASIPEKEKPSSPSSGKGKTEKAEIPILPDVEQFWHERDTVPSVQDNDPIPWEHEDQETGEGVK
TEAD-YAP block – TEAD-YAP interaction inhibition, primary screen, TEAD-YAP interaction inhibitor project, luminescence, HEK-TIYL cells. TEAD-Gal4/YAP UAS-luciferase luminescence. inhibition, % at 9.12 µM. 640,000 compounds, 1.4% hits; in the data active = inhibition above about 32%;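 note: 0% = median of test compound wells and 100% = reference inhibitor wells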
MITF inh – MITF inhibitors, primary screen, biochemical, AlphaScreen, human | AlphaScreen MITF homodimerization, bead proximity signal | inhibition, % at 2.6 µM | AID 1259374, 2018 | 650,000 compounds, 0.91% hits | Microphthalmia-associated transcription factor (Homo sapiens), O75030; in the data active = inhibition above about 50%;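 note: 0% = vehicle wells with protein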
FBW7 activator – FBW7 E3 ligase activators, primary screen, biochemical, AlphaScreen, human; F-box/WD repeat-containing protein 7 (Homo sapiens), Q969H0; AlphaScreen FBW7–phospho-cyclin E peptide binding, activator screen; normalized activity (activation), % at 26.1 µM; 650,000 compounds, 0.13% hits; AID 1259310, 2017; in the data active = normalized activity above about 1.9%;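 note: purified mutant Fbw7 with reduced substrate affinity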
Numbers without * were called inactive.

SMILES	GPR151 ag	TEAD-YAP block	MITF inh	FBW7 activator
Cc1ccc2oc(=O)c3cnn(CC(=O)NCCN(C)C4CCCCC4)c3c2c1	0.6	-5.9	-1.6	-0.2
Fc1cc(-c2ccnc(Nc3ccc(-n4cnc(C(F)(F)F)n4)cc3)n2)cc(N2CCNCC2)c1	0.5	39.1*	8.5	1.1
O=C1CC2(CCN(C(=O)Cc3ccc(-c4ccccc4)cc3)CC2)Oc2ccccc21	-0.8	-2.6	1.1	-0.1
CC1CCCN(Cc2nc3c(c(=O)n(C)c(=O)n3C)n2Cc2ccc(Cl)cc2)C1 (configuration not stated)	-0.9	-0.5	-3.5	0.0
COc1ccc(-c2noc(N3CCCC(C(=O)Nc4ccc(OC)c(Cl)c4)C3)n2)cc1 (configuration not stated)	-1.0	-9.5	7.2	-0.2
COc1cc(N2C(=O)NC(=O)/C(=C\c3cnn(-c4ccccc4)c3)C2=O)cc(OC)c1OC	2.1	-16.3	12.1	0.2
CC(C)c1ccc(/C=C2/NC(=S)NC2=O)cc1	0.0	-5.1	-5.8	-0.1
Cc1[nH]ncc1C(=O)N1CCC(n2cnc3sc4c(c3c2=O)CCC(C)C4)CC1 (configuration not stated)	0.2	-10.1	12.6	-0.1
O=C(c1cccc(Cl)c1)c1ccc2c(c1)OCCO2	1.6	-37.0	-16.6	0.1
COc1cccc(-c2cc(=O)c3cc(OC)ccc3o2)c1	-10.1	70.1*	7.6	0.2
Cc1cc(/C=N/NC(N)=S)c(O)c(/C=N/NC(N)=S)c1	-0.2	0.4	82.1*	-0.9
CC(C)N1CCc2c(sc(NC(=O)Cc3ccccc3)c2C(N)=O)C1	-0.2	-14.5	2.4	0.6
Nc1ccc(N2CCCCC2)cc1N1CCCCC1	0.4	71.9*	39.4	-0.7
CN(Cc1cc(Cl)c2cccnc2c1O)C1CCCCC1	2.6	82.8*	37.0	-0.9
COc1nc(NCc2ccccc2)nc(-c2ccc(C(=O)NC3CC3)cc2)n1	0.1	1.8	12.7	0.2
O=C(CCl)N(CC1=CCSC1)c1ccccc1	0.1	46.8*	5.9	0.0
COc1ccc(CCNc2cc(Nc3ccncc3)ncn2)cc1	-0.6	8.7	4.0	0.1
COc1ccc(CCNc2cc(C)nc(Nc3cc(OC)c(OC)c(OC)c3)n2)cc1	1.8	35.8*	1.3	-0.2
CCC(=O)NC(c1ccccc1OC)c1cc([N+](=O)[O-])c2cccnc2c1O (configuration not stated)	0.7	-11.6	97.6*	-0.8
Cc1ccnc(NC(=O)c2ccccc2Cl)c1	-5.1	35.2*	12.9	0.7
Oc1ccc(CCNc2nc(NCc3cccnc3)nc3c2ncn3C2CCCCC2)cc1	-3.1	-5.2	-1.9	-0.1
O=C(O)CN1C(=O)/C(=C\c2ccc(O)cc2O)SC1=S	-2.6	-5.6	87.5*	-0.1
CS(=O)(=O)c1cccc(S(=O)(=O)N2CCN(Cc3ccccc3)CC2)c1	-0.2	5.7	-12.0	-0.2
O=C(Nc1ccc2c(c1)CCC2)c1nc2ncccn2n1	-0.4	-27.7	18.2	-0.6
CCOC(=O)C1=C(C)NC2=C(C(=O)CC(C)(C)C2)C1c1cccc(OC)c1OC (configuration not stated)	0.1	15.7	11.1	0.4
SMILES	GPR151 ag	TEAD-YAP block	MITF inh	FBW7 activator
COc1ccc(NC(=O)COC(=O)c2ccc(OCc3c(C)noc3C)cc2)cc1Cl	-0.3	-4.9	14.4	0.5
CSc1nsc(SC)c1NC(=O)OC1CCCC1	-1.1	6.7	11.4	0.0
Cc1nc2c3ccccc3n(CC(=O)Nc3ccc(C)c(C)c3)c(=O)n2n1	-1.1	-2.3	0.8	0.0
O=C(N/N=C/c1ccccc1O)/C(=C\c1cccs1)NC(=O)c1ccccc1	1.2	13.9	-41.9	0.0
Cc1cc(S(=O)(=O)N2CCCc3ccccc32)ccc1-n1cnnn1	0.2	3.4	16.7	2.1*
CC(C)(C)OC(=O)Nc1ccc(SCC(=O)O)cc1	0.9	82.7*	-6.6	0.0
Cc1ccc(P(=O)(c2ccc(C)cc2)C(C)(C)O)cc1	-0.7	4.3	13.8	0.1
COc1ccc(CC(=O)Nc2cccc(-c3nnc(-c4ccccc4)o3)c2)cc1OC	4.8	52.8*	23.4	-0.1
COc1ccc(C2C=C(c3ccc(C)cc3)Nc3ncnn32)cc1OC (configuration not stated)	-0.1	53.6*	10.6	0.1
O=C(O)c1c[nH]c2ccc(S(=O)(=O)N3CCCc4ccccc43)cc2c1=O	1.0	48.5*	1.4	0.0
CN1CCN(C(=O)c2ccc(-c3nc(NCc4nc5ccccc5[nH]4)c4ncn(-c5ccccc5)c4n3)cc2)CC1	0.5	12.5	9.3	0.0
COc1ccc(/C=C2/NC(=S)NC2=O)cc1O	-0.9	39.6*	11.6	0.1
COc1cc(Br)c(/C=C2\NC(=S)NC2=O)cc1OC	1.1	-9.4	6.7	0.1
Cc1ccc(S(=O)(=O)NC(=O)NC(C)c2ccccc2)cc1 (configuration not stated)	-0.4	2.7	-8.7	0.6
Cc1cc(C(=O)CCl)c(C)n1CC1CCCO1 (configuration not stated)	-0.9	-7.2	8.7	-0.3
C=CCOC(=O)C1=C(C)NC2=C(C(=O)CCC2)C1c1cc(OC)c(OC)cc1[N+](=O)[O-] (configuration not stated)	1.6	31.9*	10.5	-0.6
Cc1cc(C)nc(Nc2ccc(C)c([N+](=O)[O-])c2)n1	-0.1	-12.8	20.9	-0.2
O=C(O)CCNc1cc(N2CCC3(CC2)OCCO3)c2noc3c2c1C(=O)c1ccccc1-3	-2.1	25.5	62.8*	-0.5
Cc1c(Br)c([N+](=O)[O-])nn1CC(=O)N1CCCCCC1	1.8	-9.0	6.3	0.1
CCc1ccccc1NC(=O)c1ccc(NCc2ccc(OC)cc2)c([N+](=O)[O-])c1	0.4	57.2*	1.5	-0.1
CC(=O)Nc1cccc(-c2cnc3c(NCC4CC4)nccn23)c1	-1.2	79.8*	7.4	-0.6
CCOC(=O)c1ccc(-n2c(C)c3cnc4nn(-c5ccccc5)c(=O)c-4cc3c2C)cc1	-2.9	-5.0	-4.4	0.1
Cc1sc2nc(SCC(N)=O)[nH]c(=O)c2c1C	-0.5	-5.8	-2.4	-0.2
COc1ccc(Nc2nccc(-c3cncc(N4CCOCC4)c3)n2)cc1	-0.2	61.1*	3.1	0.6
Nc1nccc(-c2ccc3nc(C4COc5ccc(C(=O)NCCc6cccnc6)cc5C4)[nH]c3c2)n1 (configuration not stated)	1.4	0.1	7.0	4.2*
SMILES	GPR151 ag	TEAD-YAP block	MITF inh	FBW7 activator
COc1ccccc1NC(=O)CSc1nnc(-c2ccccn2)n1-c1ccccc1OC	1.8	42.2*	15.1	0.0
CCCCC(=O)N/N=C(\C)CC(=O)Nc1cccc(OC)c1	0.1	43.9*	0.2	0.0
Cc1ccc(S(=O)(=O)CCN2CCN(Cc3ccccc3)CC2)cc1	0.2	11.0	10.9	0.1
CCOCCC(=O)Nc1ccc2c(c1)OCCO2	-2.1	39.1*	8.1	-0.1
COc1ccc(CC(=O)Nc2ccc(-c3nnc(-c4ccccc4)o3)cc2)cc1OC	-0.7	-16.0	21.7	0.2
O=C1CC(N2CCCCC2)C(=O)N1c1cc(Cl)cc(Cl)c1 (configuration not stated)	3.6	46.4*	-6.8	0.0
Cc1ccc(-n2ncc3c(SCC(=O)NCc4ccco4)ncnc32)c(C)c1	-1.5	38.7*	6.0	0.2
CCOC(=O)c1[nH]c2c(c1C)C(=O)CC(c1ccc(OC)c(OC)c1)C2 (configuration not stated)	0.1	2.6	7.3	0.0
